# Measured values as given in PubChem BioAssay (NCI).
# Compounds without any hit were thinned out: in the full panel of roughly 83,000, 20% have a hit.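 Growth was measured after 48 h exposure to one concentration of compound in 96-well plates. Values under 10 count as active.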 Unmarked numbers belong to inactive results. Activity calls are given as the source filed them.
# System: T-47D breast
# Assay: NCI-60 one-dose screen, 48 h (100 = growth as untreated, 0 = no growth, -100 = all killed)
# Details: 10 µM unless noted
row,Compound,growth
1,NCCNc1nc(Nc2ccc(-c3nc4ccccc4[nH]3)cc2)c2cn[nH]c2n1,60.8%
2,Clc1ccc2c(NCCCCNc3nc(N4CCCCC4)nc4ccccc34)ccnc2c1,-46.7% (active)
3,Cc1cc(C)nc(SC2=C(Nc3ccc(C)c(Cl)c3)C(=O)N(Cc3ccccc3)C2=O)n1,26% [30 µM]
4,O=c1c(F)cn(Cc2ccccc2CCl)c(=O)n1Cc1ccccc1CCl,-49.5% (active)
5,C=CC(=O)Nc1cccc(Nc2nc(SC)nc(-c3cccc([N+](=O)[O-])c3)c2C#N)c1,42.7%
6,COc1ccc(C(=O)COc2cccc(/C=C3\CSc4ccccc4C3=O)c2)cc1,69.7%
7,CC(O)CN(CC(C)O)c1ccc2c(c1)Cc1cc([N+](=O)[O-])ccc1-2 (centres undefined),109%
8,CCOC(=O)c1sc(Nc2ccc(Cl)cc2)nc1C,6.67% (active)
9,CC/C=C\C[C@H]1C/C=C2/C(=O)C=C[C@H]2C/C=C\CCCC(=O)O1,27.4%
10,O=C1CC[C@H](c2ccc(O)c3c2C(=O)[C@@H]2O[C@@H]2C3=O)c2cccc(O)c21,-26.1% (active)
11,O=C(Cc1ccc(/C=C/C(=O)c2ncc[nH]2)cc1)Nc1ccccc1,39.9%
12,Cc1cc(C)nc(SC2=C(Nc3cccc(Cl)c3C)C(=O)N(Cc3ccccc3)C2=O)n1,37.1% [30 µM]
13,CSc1ccc(SC2c3ccc(C)cc3Oc3nc(N)c(C#N)c(N)c32)cc1 (centres undefined),-45.1% (active)
14,C(=C\c1nccc2c1[nH]c1ccccc12)/c1ccccc1,29.8%
15,CCCSc1ccc2nc(NC(=O)OC)[nH]c2c1,57.4%
16,CCCc1cc(=O)n2c(C(=O)Nc3ccc(F)cc3)c(C(=O)Nc3ccc(F)cc3)sc2n1,97.1% [30 µM]
17,COc1ccccc1Nc1nc(-c2cc3cccc(C(F)(F)F)c3oc2=O)cs1,68.9%
18,O=Nc1c(O)c(Cl)cc2ccccc12,-4.57% (active)
19,CCC([N+](=O)[O-])S(=O)(=O)c1ccc(C)cc1 (centres undefined),92.6%
20,Clc1ccc2c(NCCNc3nc(N4CCCCC4)nc4ccccc34)ccnc2c1,-29.7% (active)

row,Compound,growth
1,CC(C)(CCCN=C(N)Nc1ccc(Cl)cc1)c1ccc(F)cc1,53.9%
2,CCCOc1ccc2nc(NC(=O)OC)[nH]c2c1,89.8%
3,O=C(COc1cccc(/C=C2\CSc3ccccc3C2=O)c1)Nc1nccs1,68.9%
4,O=C(COc1cccc(/C=C2\COc3ccc(Cl)cc3C2=O)c1)c1ccc(Cl)cc1,71.9%
5,Cc1cn2c(/C=C3/C(=O)Nc4c3ccc3ccccc43)c(C(F)(F)F)nc2s1,28.1%
6,O=C1/C(=C/c2ccccc2O)N=C2SCCCN12,84.5%
7,COc1cc2c(cc1-c1c(C)noc1C)ncc1nc(C3CCCCC3)n([C@H](C)COC(F)F)c12,32.8%
8,COc1cccc(-c2nc(SCC(=O)Nc3ccc(C(=O)/C=C/c4ccc(OC)c(OC)c4)cc3)[nH]c(=O)c2C#N)c1,78.1%
9,CC(C)n1c(/C=C/[C@@H](O)C[C@@H](O)CC(=O)O)c(-c2ccc(F)cc2)c2ccccc21,72.7%
10,O=c1oc2c(C(F)(F)F)cccc2cc1-c1csc(Nc2ccc(OCCF)cc2)n1,71.1%
11,Cc1nc(Nc2ccc(F)c(Cl)c2)sc1C(=O)O,6.86% (active)
12,CCOc1nc(-c2ccccc2)cc2c(O)c(C(=O)O)[nH]c(=O)c12,97.9%
13,Cc1cc2c3ccccc3ccc2[n+]2ccccc12,4.64% (active)
14,Cc1oc(-c2ccc(Cl)cc2Cl)cc1C(=O)Nc1nccs1,70.3%
15,CC/C=C\C[C@H](O)C/C=C1/C(=O)C=C[C@@]1(C)C/C=C\CCCC(=O)OC,98.2%
16,COc1ccc(C(=O)COc2ccc(/C=C3\COc4ccc(OC)cc4C3=O)cc2)cc1,84.9%
17,CC[C@@H]1O[C@H](O[C@@H](c2cnc[nH]2)[C@H](NC(=O)c2nc([C@H](CC(N)=O)NC[C@@H](N)C(N)=O)nc(N)c2C)C(=O)N[C@H](C)[C@H](O)[C@H](C)C(=O)N[C@@H](C(=O)NCCc2nc(-c3nc(C(=O)NCCCCN=C(N)N)cs3)cs2)[C@@H](C)O)[C@H](O[C@@H]2O[C@H](CO)[C@H](O)[C@H](OC(N)=O)[C@@H]2O)[C@H](C)[C@@H]1C,57.4%
18,CN1CCN(c2ccc3nc(-c4ccc(OCCCCN5CCN(CCCCN6C(=O)c7cccc8cccc(c78)C6=O)CC5)cc4)[nH]c3c2)CC1,36.1%
19,O=C1c2c(O)cc(O)cc2-c2c(-c3ccc(O)cc3)oc3cc(O)cc1c23,8.47% (active)
